Only some compounds are listed: those with a hit (about 12% of all), similar ones and a draw of the others.
CHOP inhibitor = inhibitors of CHOP promoter induction, primary screen, cell-based, unfolded protein response, luciferase reporter. inhibition, % at 10 µM. CHO-K1 CHOP-promoter luciferase, tunicamycin-induced, 15-18 h. hit rate 3.8% among 220,000. AID 2732, 2010;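 active means compounds that reduced the stress-induced luciferase reporter signal by more than about 70% of percent inhibition, limit read from the data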;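 further: 0% = tunicamycin plus vehicle and 100% = wells without tunicamycin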
Arbovirus inh = antivirals against arbovirus infection, primary screen, cell-based, full library, 10K replicate subset. inhibition, % at 10 µM. hit rate 0.37% among 200,000. arbovirus infection cell-based antiviral screen; in the data active means inhibition above about 30%
WT yeast gro inh = growth inhibition of WT strain, primary screen, mitochondrial fusion inhibitor project, WT and mutant strains, chemical genetic; mitochondrial fusion phenotypic screen; inhibition, % at 10 µM; hit rate 2.1% among 190,000; AID 1362, 2008; in the data active means inhibition above about 58%; tested in S. cerevisiae
Lmaj promast = Leishmania major promastigote growth inhibition, primary screen. Leishmania major promastigotes, resazurin fluorescence viability. inhibition, % at 10 µM. hit rate 9% among 200,000. AID 1063, 2008; in the data active means inhibition above about 50%;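 further: promastigotes grown with compound for 44 hours at 28 °C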
Active calls of the source: *; · = no result given.

SMILES	CHOP inhibitor	Arbovirus inh	WT yeast gro inh	Lmaj promast
CC1CCCC(NC(=O)CSC2CCCCC2)C1C (centres undefined)	14	-10	-6	5
CC1CCCCN1C(=S)NCc1ccco1 (centres undefined)	15	7	-7	-3
CC(C)CCNC(=O)c1onc(CSc2ccc(F)c(F)c2)c1C(=O)NCCC(C)C	58	·	·	·
CCN(CC)CCCNC(=O)CSc1nc(-c2ccc(F)cc2)cc(C(F)(F)F)n1	8	-16	-3	13
O=C1CC2c3ccccc3C1C1C(=O)N(CCc3ccccc3)C(=O)C21 (centres undefined)	16	-2	0	-3
O=C(NC(Cc1ccc(F)cc1)C(=O)O)c1ccccc1 (centres undefined)	11	-3	0	70*
Cc1c(NC(=O)C(C)OC(=O)CCc2ccccc2)c(=O)n(-c2ccccc2)n1C (centres undefined)	-4	13	-12	54*
COc1cc(C)nc(OCCNC(=O)COc2ccc(Cl)cc2C)n1	30	0	18	4
COc1ccccc1S(=O)(=O)CC(O)COc1ccc(F)cc1Cl (centres undefined)	13	-3	1	-11
CNNC(=S)Nc1cccc(SC)c1	3	·	·	·
CCOC(=O)Cc1csc(NC(=O)NC2(C(F)(F)F)Oc3ccccc3O2)n1	92*	-8	7	90*
CC1=NOC2(C1)N(C)c1ccccc1C2(C)C (centres undefined)	7	3	0	-4
Cc1ccc(-n2nc(C)c3onc(C)c3c2=O)cc1	-3	·	·	·
Cc1c(NC2=CC(=O)CC(C)(C)C2)ccc([N+](=O)[O-])c1C	85*	2	18	14
C[n+]1cccc2ccc3c(c21)OC(N)=C(C#N)C3c1ccccc1 (centres undefined)	-18	·	·	·
Cc1nc(CC(C)C)cc(C(=O)N2CCCC(CNS(=O)(=O)c3cccs3)C2)n1 (centres undefined)	-16	-3	-8	-6
COc1ccc(CCn2c(-c3cc([N+](=O)[O-])cc([N+](=O)[O-])c3)nc3nc4ccccc4nc32)cc1	-10	-5	20	89*
COc1cc(S(=O)(=O)N(Cc2cccs2)CC2CCCO2)ccc1-n1cnnn1 (centres undefined)	13	5	6	55*
Cc1ccc(NC(=S)N(Cc2cccc(Br)c2)CC2CCC(C(=O)O)CC2)cc1 (centres undefined)	33	18	6	-8
CCOc1ccccc1N1CCN(C(=S)NCc2ccc(Cl)cc2)CC1	52	-23	78*	16
CCc1c(C(=O)N/N=C/c2ccc(C)o2)csc1C	-16	-3	10	-1
Cc1ccc(/C([O-])=C(/C(=S)Nc2ccc(SC(F)F)cc2)[n+]2ccccc2)cc1[N+](=O)[O-]	11	25	30	29
S=c1[nH]nc(-c2n[nH]c3c2CCC3)n1/N=C/C=C/c1ccco1	5	·	·	·
COc1ccc(N2CCN(C(=O)CSc3nnc(-c4ccco4)n3C)CC2)cc1	16	2	-5	-1
CC(=O)N/C(=C\c1cccc([N+](=O)[O-])c1)C(=O)NC1CCCCC1	9	0	-20	51*
SMILES	CHOP inhibitor	Arbovirus inh	WT yeast gro inh	Lmaj promast
CSc1ccc(S(=O)(=O)NCCCOC(C)C)cc1	8	10	2	-1
Cc1ccc(-c2nnn(CC(=O)N(c3ccccc3F)C(C(=O)NCC3CCCO3)c3c[nH]c4ccccc34)n2)cc1 (centres undefined)	36	-16	-1	88*
Cc1cc(C)c(C(=O)/C=C/c2ccc(C(C)C)cc2)c(=O)[nH]1	27	-27	-26	84*
COc1ccc(Cl)cc1NC(=S)NCCN1CCOCC1	-18	7	-10	-2
Cc1cc(=O)[nH]c(N/N=C/c2c[nH]c3ccccc23)n1	7	·	·	·
O=C(NCc1ccc(Cl)cc1)c1ccc(N2CCCC2=O)cc1	0	5	-2	21
COc1cc(CNCCc2ccccc2)ccc1OCC(N)=O	-6	3	2	-2
CCOc1ccccc1CNC(=O)c1nn(CC)cc1[N+](=O)[O-]	23	-4	3	0
O=C(NNC(=S)Nc1ccc(Cl)c(Cl)c1)c1ccccn1	47	-19	6	96*
Fc1ccccc1COc1cccc(/C=N/n2cnnc2)c1	72*	-1	10	0
Cc1ccc(NC(=S)N2CCN(Cc3ccccc3)CC2)cc1	-5	22	-5	-2
O=C(Nc1cccc(NC(=O)c2sc3ccccc3c2Cl)c1)c1ccco1	29	-6	28	81*
COc1ccc(C2C(C#N)=C(N)N(c3sc4c(c3C#N)CCCC4)C3=C2C(=O)CC(C)(C)C3)cc1 (centres undefined)	-3	-2	10	83*
C=C(C)COc1ccc2c3c(c(=O)oc2c1OCC(=C)C)CCC3	73*	-5	6	12
CCN(CC)S(=O)(=O)c1ccc(C)c(NC(=S)N2CCN(C/C=C/c3ccccc3)CC2)c1	81*	16	18	60*
COC(=O)c1ccc(CNC(=O)CN(CCC(C)C)S(=O)(=O)c2ccc3c(c2)OCCO3)cc1	23	1	-6	56*
O=C(COc1ccccc1)Nc1ccccc1N1CCN(c2ccccc2)CC1	44	-3	-9	-4
Cc1ccc(OP(=O)(Nc2c(C)n(C)n(-c3ccccc3)c2=O)Oc2ccc(C)cc2)cc1	15	4	-11	69*
CCOCCCNc1nc(C)nc2c1nnn2Cc1c(F)cccc1Cl	-1	0	4	17
OCCN(CCO)Cc1csc2ccccc12	6	6	2	23
N#Cc1ccc(-c2cccnc2)nc1SCC(N)=O	21	·	·	·
O=C(CSc1nc2ccccc2[nH]1)Nc1ccc2c(c1)CCC2	12	4	2	76*
Cn1c(=O)c2c(nc(N3CCN(c4ccc([N+](=O)[O-])cc4)CC3)n2C)n(C)c1=O	-8	·	·	·
O=C(CCNc1n[nH]c(=O)[nH]c1=O)N/N=C/c1ccc(C(F)(F)F)cc1	-13	5	-1	-6
COC(=O)c1ccc(Oc2c(C(F)(F)F)oc3c(CN4CCN(C)CC4)c(O)ccc3c2=O)cc1	28	15	8	100*
SMILES	CHOP inhibitor	Arbovirus inh	WT yeast gro inh	Lmaj promast
COc1cc2c(cc1NC(=O)COC(=O)c1ccc(C(C)(C)C)cc1)oc1ccccc12	78*	-6	-16	-10
Cc1ccc(C)c(OCCOCCN2CC(C)OC(C)C2)c1C (centres undefined)	22	1	10	91*
CCOc1cc(C(=S)N2CCCCC2)ccc1OCC(=O)NCc1ccccc1	12	15	-13	11
COc1cc(/C=C(\C#N)C(=O)Nc2ccccc2C(=O)O)cc(Cl)c1OC	9	4	-1	-5
O=C1CC(c2cccc(Cl)c2)c2cc3c(cc2N1)CCC3 (centres undefined)	86*	-16	8	7
O=[N+]([O-])c1ccc(-c2cnc[nH]2)cc1	-11	·	·	·
COc1ccc(-c2cc(-c3c(O)c(OC)c4occc4c3OC)[nH]n2)cc1OC	12	-10	-1	42
Cc1ccccc1Cn1c(Cc2ccccc2)nc2ccccc21	56	-29	77*	47
COc1ccccc1N1CCN(C(c2ccccc2)c2nnnn2CCc2ccccc2)CC1 (centres undefined)	-13	2	14	64*
